# Data from PubChem BioAssay AID1566 (Sanford-Burnham Center for Chemical Genomics, 2009).
# In all, about 290,000 compounds went through this assay and about 1,800 (0.62%) were called active. Cut-off read from the data, not from the text of the source: active = inhibition above about 50%; inactive = the rest. Only a selection was taken, and actives are over-represented in it overall. Peptide text beside a SMILES is read from it. * marks the point of attachment. OBn = c1ccc(CO*)cc1
# Assay: NOD2 signaling inhibitors, cell-based, luminescence, uHTS, HEK293 (AID 1566)
# Conditions: HEK293 NOD2/NF-kB luciferase reporter, at 4 µM, hits give high values
row,SMILES,inhibition
1,CCOc1ccc(N(C)c2ccc(/C=C3/SC(=S)NC3=O)cc2)cc1,-2.9% (inactive)
2,Cc1cc(-c2ccccc2)nc(Cl)c1C#N,17.2% (inactive)
3,CC(=O)Oc1ccc(OC(C)=O)c2c1CC(C)=C(C)C2,33.6% (inactive)
4,Oc1ccc2ccccc2c1N=Nc1nccs1,91.9% (active)
5,NC(=O)CSc1nc2ccccc2c(=O)n1Cc1ccccc1,5.3% (inactive)
6,CC(C)(C)C1=CC(=O)C(N2CCOCC2)=CC1=O,14.9% (inactive)
7,CCCCC1=CC2=CC(=O)C(C)(OC(=O)CC)C(=O)C2=CN1C1CCCC1 (stereo unspecified),33.3% (inactive)
8,O=C(CSc1ccc(Cl)cc1)N/N=C/c1ccc([N+](=O)[O-])o1,69.6% (active)
9,Clc1ccc(C2[C@H]3CN(Cc4ccc(-c5ccccc5)cc4)[C@H](c4ccccc4)C34CC2(c2ccccc2)C4)cn1 (stereo partly specified),6.2% (inactive)
10,Cc1ccc(NC(=S)N2CCC(NC(=O)c3ccc(C)cc3)CC2)cc1,-13.6% (inactive)
11,N/C(CC(=O)Nc1cccc(C(F)(F)F)c1)=N/O,5.4% (inactive)
12,O=C1CCCN1CCC1CCN(C(=S)Nc2ccc(F)cc2)CC1,1.1% (inactive)
13,Cc1nc(SCc2cccc(C(=O)O)c2)nc2c1CCCC2,11% (inactive)
14,O=C(COc1ccccc1)Nc1cc(C(F)(F)F)ccc1N1CCCC1,24.5% (inactive)
15,CCOC(=O)C(=CNc1ccc(NC2=NCC(C)S2)cc1)C(=O)OCC (stereo unspecified),55.5% (active)
16,Cc1nc(N2CCN(c3ccccn3)CC2)c2c(C)c(C(=O)Nc3c(F)cc(F)cc3Br)sc2n1,33.9% (inactive)
17,COC(=O)c1ccc(NC(=O)c2ccccc2NS(C)(=O)=O)cc1,6.5% (inactive)
18,Cc1cc(C)n2nc(SCC(=O)c3ccccc3)nc2n1,-15.3% (inactive)
19,COc1ccc(/C=C(\NC(=O)c2ccc(OC)cc2)C(=O)N2CCCCC2)cc1,-9.7% (inactive)
20,COc1ccc(/C=N/n2cnc3c([nH]c4ccc(F)cc43)c2=O)cc1CN1CCCC1,12.1% (inactive)
21,CCN1C(=C2C(=O)c3ccccc3C2=O)C=Cc2ccccc21,2.2% (inactive)
22,CCN(CC)c1ccc2cc(NC(=O)CCC(=O)O)c(=O)oc2c1,57.1% (active)
23,Cc1cc(C)c(S(=O)(=O)Nc2cc(SCC(=O)O)c(O)c3ccccc23)cc1C,29.2% (inactive)

row,SMILES,inhibition
1,CCc1ccc(NC(=O)CN(C)S(=O)(=O)c2ccc3[nH]c(=O)oc3c2)cc1,9.7% (inactive)
2,O=C(Cc1ccc([N+](=O)[O-])cc1)N/N=C/c1ccc([N+](=O)[O-])o1,33.1% (inactive)
3,O=C(O)CSc1cc(NS(=O)(=O)c2cccc([N+](=O)[O-])c2)c2ccccc2c1O,16.9% (inactive)
4,O=C(Nc1cccc2ccccc12)C1CCN(C(=O)NCc2ccccc2)CC1,-12.5% (inactive)
5,Fc1cccc(NC(=S)NCCc2ccccc2)c1,10% (inactive)
6,Cc1cc(C)c2c(N)c(C(=O)Nc3nccs3)sc2n1,-123% (inactive)
7,S=C(Nc1cc(Cl)cc(Cl)c1)N1CCN(c2ccccn2)CC1,14.1% (inactive)
8,N#Cc1c(-c2ccccc2)nc(SCc2ccc(Cl)cc2)[nH]c1=O,24.8% (inactive)
9,CN(C)C(=O)C(OC(=O)c1ccc2c(c1)CCCC2)c1ccccc1 (stereo unspecified),90.9% (active)
10,O=C(CNc1ccccc1)N/N=C/c1c(O)ccc2ccccc12,19.3% (inactive)
11,Cc1csc(SCc2nnc(-c3ccc(Cl)cc3)o2)n1,-134% (inactive)
12,Cc1[nH]n(-c2cccc(Cl)c2)c(=O)c1-c1ccccc1,17.3% (inactive)
13,COc1ccccc1NS(=O)(=O)c1cccc(C(=O)NN=C2CCCC2)c1,4.3% (inactive)
14,Cc1ccc(NC(=O)C2CCN(S(=O)(=O)c3ccc4c(c3)NC(=O)C(C)S4)CC2)cc1C (stereo unspecified),16.5% (inactive)
15,COc1ccccc1C(=O)Nc1ccc(C(=O)O)cc1,-1.4% (inactive)
16,COC(=O)c1ncn(C2OC(COC(C)=O)C(OC(C)=O)C2OC(C)=O)n1 (stereo unspecified),18.8% (inactive)
17,CC(OC(=O)C1CCN(S(=O)(=O)c2ccc(Cl)cc2)CC1)C(=O)N1CCc2ccccc21 (stereo unspecified),-4.3% (inactive)
18,COc1ccc(S(=O)(=O)Nc2nc3ccccc3nc2Nc2ccc3c(c2)OCO3)cc1,25.7% (inactive)
19,Nc1ncc(-c2ccccc2)c(-c2ccc(OCc3ccccc3)cc2O)n1,13.4% (inactive)
20,COc1cc(NC(=O)C2CCCCC2)c2ncccc2c1,7.2% (inactive)
21,COc1ccc(/C=C2\CCC/C(=C\C=N\N(C)C)C2=O)cc1,-25.5% (inactive)
22,NS(=O)(=O)c1ccc(CCNC(=O)c2cc(-c3ccc(Br)cc3)nc3ccccc23)cc1,-18.4% (inactive)
23,COc1ccc(S(=O)(=O)N2CCN(CC(O)COc3ccc(C#N)cc3)CC2)cc1OC (stereo unspecified),1.5% (inactive)

row,SMILES,inhibition
1,CC(=O)Nc1nc(C)c(C(C)=O)s1,-12.2% (inactive)
2,CC(C)c1ccc(C(C(=O)NC2CCCC2)N(C(=O)c2csnn2)C2CC2)cc1 (stereo unspecified),12.1% (inactive)
3,COc1ccc2cc(/C=C3\SC(=S)NC3=O)c(N3CCOCC3)nc2c1,42.8% (inactive)
4,COc1ccc(/C=N\Nc2ncc(F)c(N3CCOCC3)n2)cc1OC,3.5% (inactive)
5,CCCC(=O)NC(c1ccc(C)cc1)c1ccc2cccnc2c1O (stereo unspecified),13% (inactive)
6,COCc1cc(=O)[nH]c(Nc2nc3ccc(C)cc3o2)n1,62.8% (active)
7,COc1ccccc1OCc1nnc(SCC(=O)N2CCCC2)o1,4.2% (inactive)
8,CC(=O)NCC(=O)N[C@@H](CC(=O)OCc1ccccc1)C(=O)OCc1ccccc1 (Ac-Gly-Asp(OBn)-OBn),15.4% (inactive)
9,COC(=O)Cc1cc(=O)[nH]c(Nc2nc3ccccc3o2)n1,-8.6% (inactive)
10,CCCCCn1ccc(=N)cc1,31.1% (inactive)
11,COc1ccc(CN2CCN(Cc3ccc4cc(F)ccc4n3)CC2CCO)c(C)c1C (stereo unspecified),-1.2% (inactive)
12,COc1ccc(-c2oc3cccnc3c2-c2ccc(OC)nc2)cc1,-2.2% (inactive)
13,Cc1[nH]c2ccccc2c1-c1nc2ccccc2[nH]c1=O,4.1% (inactive)
14,Cc1cc(C=C2C(=O)c3ccccc3C2=O)c(C)n1-c1cccc(C(=O)O)c1,-11.1% (inactive)
15,O=C(COc1ccccc1)NN1C(=O)CSC1=S,3.5% (inactive)
16,CN(Cc1ccccc1)C(=O)[C@H]1CCC(=O)N1Cc1ccco1,-2.2% (inactive)
17,O=C(CSc1nnnn1C1CCCCC1)NNC(=O)c1ccco1,5.4% (inactive)
18,O=C(CCSCc1cccc(Cl)c1)NCCC1=CCCCC1,12.1% (inactive)
19,Cc1ccc2[nH]c3c(N4CCN(Cc5ccc6c(c5)OCO6)CC4)ncnc3c2c1,49.8% (inactive)
20,O=C1OCCC1Sc1nnc(-c2cccnc2)n1-c1ccccc1F (stereo unspecified),13.6% (inactive)
21,Cc1nc2ncnn2c(N2CCN(C(c3ccccc3)c3ccccc3)CC2)c1C,11.8% (inactive)
22,Cn1c(=O)c(C(=O)Nc2cnccn2)c(O)c2ccccc21,-39.4% (inactive)
23,CC(C(=O)NCc1ccccc1)N1CCN(c2ccc(F)cc2)CC1 (stereo unspecified),5.1% (inactive)

row,SMILES,inhibition
1,Cc1cc(C)c(C#N)c(SCc2nnc(-c3ccccc3[N+](=O)[O-])o2)n1,-197% (inactive)
2,Cc1nc(N2CCN(c3ccccn3)CC2)c2c(C)c(C(=O)N3CCN(c4cccc(Cl)c4)CC3)sc2n1,38.7% (inactive)
3,COc1ccc(S(=O)(=O)Nc2cccc(S(=O)(=O)N3CCCCCC3)c2)cc1,-4.9% (inactive)
4,Cc1n[nH]c(=O)nc1NC1CCCCC1,3% (inactive)
5,O=C(O)c1cc(-c2ccc(N3CCOCC3)cc2)nn1-c1ccccc1Cl,3.2% (inactive)
6,COc1cc(C(=O)N(c2ccc(C)c(C)c2)C2C=CS(=O)(=O)C2)cc(OC)c1OC (stereo unspecified),-4.9% (inactive)
7,COc1ccc(N2C(=O)C3C4C=CC(c5ccccc5)(C3C2=O)C2C(=O)N(c3ccc(OC)cc3)C(=O)C42)cc1 (stereo unspecified),8% (inactive)
8,CCSC1=C(C#N)C2(CCCCC2)C(C#N)C(=O)N1 (stereo unspecified),10.3% (inactive)
9,O=C(Nc1ccc2ccccc2n1)Nc1ccccc1F,-1.1% (inactive)
10,O=C(CCc1nc(-c2ccccc2F)no1)NCCN1CCOCC1,9.2% (inactive)
11,CCOc1ccccc1C(=O)N1CCN(c2cccc(Cl)c2)CC1,-14% (inactive)
12,Cc1cc([N+](=O)[O-])ccc1NC(=O)C(C)N1CCN(c2ccccn2)CC1 (stereo unspecified),12% (inactive)
13,C=CCn1c(SCc2ccc(Cl)cc2)nc2cc(C(=O)N3CCC(C(N)=O)CC3)ccc2c1=O,1.8% (inactive)
14,C=CCc1ccccc1OCC(=O)NNC(=S)NCc1ccccc1,64.8% (active)
15,O=S(=O)(Nc1cccc(S(=O)(=O)N2CCCCCC2)c1)c1ccccc1,16.1% (inactive)
16,Cc1cccc(OCC(=O)Nc2nc3ccc([N+](=O)[O-])cc3s2)c1,35% (inactive)
17,Cc1cccc(C)c1N=C1C(=O)Nc2ccccc21,57.9% (active)
18,COC(=O)c1ccc2nc(NC(=O)CSCC(=O)OCC(=O)c3ccccc3)sc2c1,-10.5% (inactive)
19,Cc1cc(C(=O)COC(=O)c2ccccc2O)c(C)n1Cc1cccs1,89.6% (active)
20,Cc1ccc(C(=O)Nc2cccc(C(F)(F)F)c2)cc1Nc1cnccn1,14% (inactive)
21,Cc1ccccc1N/N=C/c1sc(=O)n(Cc2cccc(C(=O)O)c2)c1Cl,51.6% (active)
22,COc1ccc(CC(NC(C)=O)C(=O)NC2CCN(C(=O)C3CCCCC3)CC2)cc1OC (stereo unspecified),13.5% (inactive)
